Shown is part of a subset that was picked to be rich in hits.
IMPase Li inh: membrane-permeable IMPase blocker, potentiated with lithium. Potency, µM (highest dose often 59.4 µM), inactives show at the top dose activity, negative = IMPase inhibition, most hits filed as inhibitors. 210,000 tested, 0.35% active. CHO-M1 cells, IP1 TR-FRET (IP-One), carbachol + lithium;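 also: IP1 builds up when IMPase is blocked and the TR-FRET signal falls; potency is read from the fitted curve at half-maximal effect; plate controls were basal vehicle for no effect and high inhibitor control for full effect; nearly all actives have a fitted effect of over 50% in size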
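CHO cells stably expressing M1 receptor (2000/well, cultured 16–30 h) treated 30 min at 37C with compound plus low lithium. Cytosolic IP1 by TR-FRET (665/620 ratio and 620 channel) after 10 min lysis; AC50 by Hill fit.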
PNC inhibitor: inhibitors of perinucleolar compartment assembly; PC3M PTB-GFP, PNC prevalence imaging, 16 h; hits give low values; activity change (PNC), negative = inhibition, % at 10 µM; 140,000 tested, 3.1% active; AID 2417;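 active = readout at or below -70, meaning at least 70% loss of cells showing the perinucleolar compartment, a nuclear body marking cancer cells; inconclusive = readout between -30 and a set limit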;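 also: plate controls were DMSO wells for no effect and camptothecin positive control wells for full effect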
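Compounds are pinned in duplicate onto adhered PC3M cells stably expressing GFP-tagged PTB and incubated 16 h at 37 C. Cells are then fixed, nuclei stained with Hoechst, and PNC-positive cells counted.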
IMPase inh: membrane-permeable compound that blocks inositol monophosphatase; P97697; CHO-M1 cells, IP1 accumulation, HTRF TR-FRET ratio; inhibition (IP1 accumulation), % at 46.1 µM; 120,000 tested, under 10 active; AID 901; active = well fitted curve in the direction sought with a large enough effect in the signal ratio, not every such curve was filed as active; inconclusive = small, poorly fitted or top-dose-only effect, or a change in a side signal; inactive = no such curve, though single readings can be large or run the other way; the % refers to the signal ratio;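 also: cells stimulated with carbachol in lithium chloride buffer; plate controls were DMSO basal wells for no effect and reference inhibitor wells for full effect; higher means more IMPase inhibition seen as more IP1 and lower FRET ratio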
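Carbachol-driven Gq signalling in CHO-M1 cells (2000/well) generates IP1. Compounds that block IMPase raise IP1 and so reduce the FRET signal from Eu-anti-IP1 and d2-IP1 after a 10 min room-temperature lysis.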
ALOX12 inhib: 12-hLO (ALOX12) enzyme inhibition | AID 1452 | purified 12-hLO, xylenol orange hydroperoxide absorbance | 150,000 tested, 0.12% active | Potency, µM (top dose mostly 57.1 µM), without a hit: at the top dose activity change, negative = inhibition, actives largely listed as inhibitors | P18054; also: potency is read from the fitted curve at half-maximal effect; nearly all actives have a fitted effect of over 55% in size
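150 nM 12hLO, 25 mM Hepes pH 7.0 + 0.01% Triton X-100; cpd preinc 15 min RT; 40 uM arachidonic acid, 30 min RT; Fe-XO 30 min; A573/A405 ratio as read-out.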
15-hLO-2 inh: inhibitors of human 15-lipoxygenase 2 (ALOX15B); O15296; purified 15hLO-2, xylenol orange hydroperoxide absorbance; Potency, µM (series often up to 57.1 µM), for the others: at the highest dose activity change, negative = inhibition, hits mostly inhibitors; 110,000 tested, 0.56% active; also: potency is read from the fitted curve at half-maximal effect; nearly all actives have a fitted effect of over 60% in size
Target sequence (O15296 whole entry, looked up): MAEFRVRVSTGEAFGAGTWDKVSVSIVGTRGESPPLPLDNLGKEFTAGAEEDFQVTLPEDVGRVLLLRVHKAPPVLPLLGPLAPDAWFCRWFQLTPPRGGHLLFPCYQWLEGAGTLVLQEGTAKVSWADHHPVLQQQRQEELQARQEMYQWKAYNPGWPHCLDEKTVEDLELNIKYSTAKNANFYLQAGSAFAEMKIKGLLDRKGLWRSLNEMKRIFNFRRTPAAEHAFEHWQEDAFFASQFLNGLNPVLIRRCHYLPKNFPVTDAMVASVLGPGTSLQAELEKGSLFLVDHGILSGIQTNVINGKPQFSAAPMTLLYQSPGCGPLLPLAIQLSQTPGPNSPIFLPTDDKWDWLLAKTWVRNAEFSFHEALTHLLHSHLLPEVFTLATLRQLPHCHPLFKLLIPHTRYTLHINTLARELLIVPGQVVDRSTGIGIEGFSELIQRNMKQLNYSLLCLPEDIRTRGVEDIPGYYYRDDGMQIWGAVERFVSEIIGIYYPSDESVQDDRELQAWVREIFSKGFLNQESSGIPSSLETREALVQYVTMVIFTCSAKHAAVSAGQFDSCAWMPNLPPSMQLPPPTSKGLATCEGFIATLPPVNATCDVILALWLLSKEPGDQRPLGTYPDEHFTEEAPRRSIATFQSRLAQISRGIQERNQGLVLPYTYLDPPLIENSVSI
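Screening format was qHTS against 50 nM purified 15hLO-2 in Hepes pH 7.5 with detergent. Activity follows hydroperoxide formation from 45 uM arachidonic acid, measured as 573:405 nm absorbance ratio of the ferric-xylenol orange complex.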
* = called active by the depositor; ? = inconclusive; · = not tested or not shown; [ ] = remark or other dose. Unless noted, calls follow the shape of the dose curve; as a rule, active = well fitted curve in the direction sought with a large enough effect; inconclusive = small, poorly fitted or top-dose-only effect, or another doubt; inactive = no such curve, though single readings can be large; an effect the other way counts as inactive or inconclusive. Unless noted, % is scaled to controls: 0 for no effect and ±100 for the full control effect.

SMILES	IMPase Li inh	PNC inhibitor	IMPase inh	ALOX12 inhib	15-hLO-2 inh
CN(C)CCCN1c2ccccc2Sc2ccc(C(F)(F)F)cc21	35%	-115*	20[20.6 µM]	-5%	48%
Cc1cccc(C)c1NC(=O)Cn1c(=O)n(CCCC(=O)NCc2ccco2)c(=O)c2sccc21	·	-91*	1	-6%	6%
COC(=O)[C@H]1Cc2c([nH]c3ccccc23)CN1C(=O)COc1ccc2c(C)cc(=O)oc2c1	5%	·	·	·	·
COc1cc2c(cc1OC)C(C1C(=O)CC(C)(C)CC1=O)N(C(=O)CCl)CC2 (stereo not given)	0%	-80*	·	4%	·
Cc1nc(SCC(=O)O)c2oc3ccccc3c2n1	-7%[38.3 µM]	-15	3	2%	-2%
Cc1noc(C)c1-c1cc(NCCN2CCOCC2)ncn1	9%	·	·	·	2%
CC(C)(C)n1nnnc1C(c1ccc(C(F)(F)F)cc1)N(Cc1ccc(F)cc1)Cc1ccco1 (stereo not given)	22%	-119*	8	-1%	·
CS(=O)(=O)N(CC(=O)NCCSc1ccccc1)c1cc(C(F)(F)F)ccc1Cl	·	·	13	·	·
Cc1ccc(C(=O)c2cc([N+](=O)[O-])ccc2N2CCCCC2)cc1	12%	-110*	·	-1%	·
COc1ccc(CC(=O)Nc2ccc(-c3noc(-c4ccccc4OC)n3)cc2)cc1	11µM*	?	10	-1%	-7%
CN(C)CCN1C(=O)C(O)=C(C(=O)c2cc3ccccc3o2)C1c1ccccn1 (stereo not given)	?	?	-10	-1%	5%
CC#CCOC(=O)C1=CCCN(C)C1	37%	·	9	0%	12%
CCOC(=O)c1c(C)[nH]c(C)c1C(=O)CN1C(=O)NC(CC(C)C)C1=O (stereo not given)	1%	-94*	-3	-1%	2%
COP(=O)(OC)c1nc(-c2cccc3ccccc23)oc1NCCc1ccccc1	-5%	-91*	·	-5%	·
Nc1c(-c2ccc(Cl)cc2)cnc2ncnn12	7%[38.3 µM]	-109*	1	0%	13%
Cc1cccc2cc(CN(CCN(C)C)C(=S)Nc3ccccc3)c(=O)[nH]c12	9%	-99*	2	-3%	·
O=C(Nc1nc2c(s1)CCCC2)c1cccs1	13%[38.3 µM]	-1	-6	5%	22%
CS(=O)(=O)Nc1cccc(C2=NN(S(=O)(=O)c3ccccc3)C(c3ccco3)C2)c1 (stereo not given)	9%	·	·	·	·
O=C(COC(=O)c1ccc(Br)o1)Nc1ccc(S(=O)(=O)N2CCCC2)cc1	23%[38.3 µM]	-80*	4	0%	2%
CC(c1ccco1)N(C(=O)c1ccccc1NS(=O)(=O)c1cc([N+](=O)[O-])ccc1Cl)c1ccccn1 (stereo not given)	6%	-7	·	-5%	·
CCNc1ccc(Br)cc(C(=O)/C=C/c2ccc(Cl)cc2Cl)c1=O	16%	-100*	-2	?	·
CCc1cccc(OCCn2ccnc2)c1	2%	-90*	·	-2%	·
O=C(c1ccccc1CCc1ccccc1)N1CCN(c2ccccn2)CC1	5%[38.3 µM]	-84*	1	-3%	5%[2.29 µM]
COc1cc(C)cc(OC)c1/C=C\C(=O)O	0%	·	·	-7%[11.4 µM]	-4%[11.4 µM]
CCOC(=O)c1cc2c(nc1N)CC(C)(C)OC2	0%	4	-9	2%	·
SMILES	IMPase Li inh	PNC inhibitor	IMPase inh	ALOX12 inhib	15-hLO-2 inh
CCOC(=O)N1CCN(C(=O)CN(c2cc(C)ccc2OC)S(=O)(=O)c2ccc(C)cc2)CC1	·	·	2	·	·
CCOC(=O)Cn1c(=NC(=O)C2COc3ccccc3O2)sc2cc(S(N)(=O)=O)ccc21 (stereo not given)	7%	-134*	·	-3%	·
COC(=O)CC1C(C)(C)C(O)C2CC3=C4C=C(OC)OC(c5ccoc5)[C@]4(C)CCC3[C@@]1(C)C2=O (stereo not given in full)	17%	·	·	-1%	-3%
COc1ccc(NC(=O)CSc2nncc3ccccc23)cc1	2%	·	·	·	·
CN1CCN(c2ncc3nc(-c4cc(F)cc(F)c4)c(=O)n(Cc4cccs4)c3n2)CC1	12%	·	·	·	20%
COc1ccc(-c2cnc3ncnn3c2N)cc1	3%	·	·	·	·
